This passage reports growth results from PubChem BioAssay (NCI).

The structures appear in SMILES notation. Compounds without any hit were thinned out: in the full panel of roughly 83,000, 20% have a hit.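 Step 1: grow cells in 96-well plates. Step 2: add test compound at a single concentration. Step 3: incubate 48 h. Step 4: record percent growth.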 Unmarked numbers belong to inactive results. Calls of active or inactive are those of the source. Rule for the calls: active = growth percent below 10; inactive = the rest.

Test systems include SR leukemia; RPMI-8226 leukemia; OVCAR-8 ovarian; OVCAR-5 ovarian; OVCAR-4 ovarian; SK-OV-3 ovarian; IGROV1 ovarian; OVCAR-3 ovarian; HS 578T breast; NCI/ADR-RES ovarian; T-47D breast; BT-549 breast; MDA-MB-435 melanoma; SW-620 colon; MCF7 breast; HCT-116 colon; HCC-2998 colon; KM12 colon.
Holding throughout (assay): NCI-60 one-dose screen, 48 h (100 = growth as untreated, 0 = no growth, -100 = all killed)
Common to all, as to conditions: 10 µM unless noted

In the case of `COC(C(=O)[C@@H](O)[C@@H](C)O)[C@@H]1Cc2cc3cc(O[C@H]4C[C@@H](O[C@H]5C[C@@H](O)[C@H](O)C(C)O5)[C@H](O)C(C)O4)cc(O)c3c(O)c2C(=O)[C@H]1O[C@H]1C[C@@H](O[C@H]2C[C@@H](O[C@H]3C[C@@H](OC)[C@H](O)C(C)O3)[C@@H](O)C(C)O2)[C@H](O)C(C)O1` (stereo not given in full), the growth is 33.9% with SR leukemia; 50% in the experiment with RPMI-8226 leukemia; 42.4% in the experiment with OVCAR-8 ovarian; 54.3% in the experiment on OVCAR-5 ovarian; 64.5% with OVCAR-4 ovarian; 32.3% in the experiment with SK-OV-3 ovarian. Besides, the growth in the experiment on IGROV1 ovarian is 32.4%; in the experiment on OVCAR-3 ovarian it was 61%; in the experiment with HS 578T breast, 46.2%; with NCI/ADR-RES ovarian, 97.5%; in the experiment with T-47D breast, 35.2%; with BT-549 breast, 38.2%. For the same molecule, the growth with MDA-MB-435 melanoma was 44.8%; in the experiment with SW-620 colon it was 39.7%; with MCF7 breast, 11.5%; in the experiment on HCT-116 colon, 11.2%; with HCC-2998 colon, 63.7%; in the experiment with KM12 colon, 40%.
Take `O=C(CCCCC1CCSS1)Nc1ncnc2n[nH]c(-c3ccc(Oc4ccccc4)cc3)c12` (stereo not given): the growth is 32.9% with SR leukemia; 85.4% in the experiment with RPMI-8226 leukemia; 100% in the experiment with OVCAR-8 ovarian; 101% with OVCAR-5 ovarian; 108% in the experiment on OVCAR-4 ovarian; 123% in the experiment with SK-OV-3 ovarian. Also, the growth is 93.5% with IGROV1 ovarian; 116% in the experiment with OVCAR-3 ovarian; 117% with HS 578T breast; 89% with NCI/ADR-RES ovarian; 73.7% in the experiment with T-47D breast; 118% in the experiment on BT-549 breast. The growth in the experiment on MDA-MB-435 melanoma is -28.4% (active); in the experiment with SW-620 colon, 111%; with MCF7 breast, 43.2%; with HCT-116 colon it was 36.7%; in the experiment with HCC-2998 colon, 103%; with KM12 colon it was 70.5%.
Turning to `CCC(=C(c1ccc(OCCN2CCCC2)cc1)c1ccc(OCCN2CCCC2)cc1)c1ccc(Cl)cc1`, the growth is -40.5% (active) in the experiment on SR leukemia; -44.1% (active) in the experiment on RPMI-8226 leukemia; -7.08% (active) in the experiment on OVCAR-8 ovarian; 19.5% with OVCAR-5 ovarian; -43.4% (active) with OVCAR-4 ovarian; 84.8% in the experiment on SK-OV-3 ovarian. The growth in the experiment on IGROV1 ovarian is -20.2% (active); in the experiment on OVCAR-3 ovarian, -57.6% (active); in the experiment with HS 578T breast, -47.4% (active); in the experiment on NCI/ADR-RES ovarian, 10.5%; in the experiment on T-47D breast, -41.6% (active); with BT-549 breast, 69.5%. Moreover, the growth is -91.2% (active) in the experiment on MDA-MB-435 melanoma; -77.7% (active) in the experiment with SW-620 colon; -76% (active) with MCF7 breast; -81% (active) with HCT-116 colon; -74.2% (active) in the experiment on KM12 colon.
As to `CCOC(=O)CNP(=O)(OC[C@@H](Cc1ccccc1)NC(=O)c1cc2ccccc2s1)Oc1ccccc1` (stereo not given in full), the growth is 23.9% in the experiment on SR leukemia; 79.6% in the experiment on RPMI-8226 leukemia; 89.1% with OVCAR-8 ovarian; 95.4% in the experiment on OVCAR-5 ovarian; 88.4% with OVCAR-4 ovarian; 91.2% in the experiment with SK-OV-3 ovarian. In addition, the growth in the experiment on IGROV1 ovarian was 79.9%; in the experiment on OVCAR-3 ovarian it was 79.9%; with HS 578T breast, 76.5%; in the experiment on NCI/ADR-RES ovarian, 51.4%; in the experiment with T-47D breast, 55.3%; in the experiment on BT-549 breast, 74.6%. Also, the growth is 8.66% (active) with MDA-MB-435 melanoma; 47.3% with SW-620 colon; 51.2% with MCF7 breast; 71.9% with HCT-116 colon; 42.3% in the experiment on KM12 colon.
In the case of `COc1ccc(C(=S)N2CCN(c3ccccc3Cl)CC2)cc1OC`, the growth was 39.9% in the experiment on SR leukemia; 117% in the experiment on RPMI-8226 leukemia; 105% in the experiment with OVCAR-8 ovarian; 95.2% in the experiment on OVCAR-5 ovarian; 99.9% with OVCAR-4 ovarian; 120% in the experiment with SK-OV-3 ovarian. Also, the growth was 105% with IGROV1 ovarian; 104% in the experiment on OVCAR-3 ovarian; 99.4% in the experiment with HS 578T breast; 108% with NCI/ADR-RES ovarian; 79% with T-47D breast; 90.6% with BT-549 breast. Moreover, the growth in the experiment on MDA-MB-435 melanoma was 91.7%; with SW-620 colon, 106%; in the experiment on MCF7 breast it was 106%; in the experiment with HCT-116 colon, 87.1%; in the experiment with KM12 colon it was 123%.
As to `COC1=CC(c2ccc[nH]2)=N/C1=C\c1[nH]c(C)c(C(=O)OCc2ccccc2)c1C`, the growth was 9.69% (active) in the experiment with SR leukemia; -18% (active) with RPMI-8226 leukemia; -26.6% (active) in the experiment with OVCAR-8 ovarian; -38.5% (active) in the experiment on OVCAR-5 ovarian; -36.5% (active) in the experiment on OVCAR-4 ovarian; 7.66% (active) in the experiment with SK-OV-3 ovarian. Also, the growth with IGROV1 ovarian was -33.1% (active); in the experiment on OVCAR-3 ovarian, -66% (active); in the experiment on HS 578T breast, -37% (active); in the experiment with NCI/ADR-RES ovarian it was 0.894% (active); in the experiment with T-47D breast, -73.4% (active); with BT-549 breast, -13.8% (active). Moreover, the growth is -69.7% (active) with MDA-MB-435 melanoma; -25.5% (active) in the experiment on SW-620 colon; -76.3% (active) in the experiment with MCF7 breast; -75.4% (active) in the experiment on HCT-116 colon; -71.3% (active) with KM12 colon.
Consider `Cc1cc(Cl)ccc1Nc1nc(C(F)(F)F)ccc1C(=O)N/N=C/c1ccc([N+](=O)[O-])cc1`, for which the growth in the experiment with SR leukemia is -1.84% (active); with RPMI-8226 leukemia, -72.6% (active); in the experiment with OVCAR-8 ovarian it was 9.08% (active); with OVCAR-5 ovarian, -18.6% (active); with OVCAR-4 ovarian, -11.6% (active); with SK-OV-3 ovarian, -14.9% (active). Further, the growth with IGROV1 ovarian is -35.1% (active); in the experiment on OVCAR-3 ovarian, -18.1% (active); with HS 578T breast it was 97.3%; with NCI/ADR-RES ovarian, -32.8% (active); in the experiment on T-47D breast, -1.52% (active); with BT-549 breast, 6.01% (active). Moreover, the growth in the experiment on MDA-MB-435 melanoma was 6.79% (active); in the experiment with SW-620 colon it was 93.4%; with MCF7 breast, -47.7% (active); in the experiment with HCT-116 colon, 6.32% (active); in the experiment on KM12 colon it was -20.6% (active).
As to `COC(=O)[C@]1(C)CCC[C@]2(C)[C@H]3C[C@H]4C(C(C)C)=C[C@]3(CC[C@H]21)[C@H]1[C@@H]4[C@@H](OCCC#N)CC[C@@H]1OCCC#N`, the growth is 2.88% (active) in the experiment with SR leukemia; -16.1% (active) in the experiment on RPMI-8226 leukemia; 51.5% in the experiment on OVCAR-8 ovarian; 92.8% in the experiment with OVCAR-5 ovarian; 30.7% in the experiment with OVCAR-4 ovarian; 75.8% in the experiment on SK-OV-3 ovarian. The growth in the experiment with IGROV1 ovarian was 41.5%; in the experiment on OVCAR-3 ovarian, 22.7%; in the experiment on HS 578T breast, 59.4%; in the experiment on NCI/ADR-RES ovarian, 41.8%; with T-47D breast, 9.81% (active); with BT-549 breast, 19.8%. The growth with MDA-MB-435 melanoma was 42.7%; in the experiment with SW-620 colon, 47.8%; in the experiment on MCF7 breast, 9.07% (active); in the experiment on HCT-116 colon it was 15.4%; in the experiment on KM12 colon, 40.2%.
As for `CCCCC(=O)Nc1ncc(Cc2ccc(Cl)cc2)s1`, the growth in the experiment on SR leukemia was 33.5%; with RPMI-8226 leukemia, 86.2%; in the experiment with OVCAR-8 ovarian, 84.9%; in the experiment with OVCAR-5 ovarian, 73.9%; in the experiment on OVCAR-4 ovarian it was 80%; with SK-OV-3 ovarian it was 79.1%. Besides, the growth in the experiment with IGROV1 ovarian is 66.5%; with OVCAR-3 ovarian, 68.3%; in the experiment with HS 578T breast, 72.9%; with NCI/ADR-RES ovarian it was 48.4%; in the experiment with T-47D breast, 56.4%; in the experiment with BT-549 breast, 65%. Also, the growth was 0.64% (active) in the experiment on MDA-MB-435 melanoma; 37.7% with SW-620 colon; 37.4% in the experiment with MCF7 breast; 53.6% in the experiment on HCT-116 colon; 38.8% in the experiment with KM12 colon.
